# In PubChem BioAssay AID602393 (Broad Institute, 2012):
# The whole screen tested about 350,000 compounds, of which about 7,000 (2%) were called active. The list comes from a sample in which actives are over-represented; it also holds similar structures and randomly drawn compounds. Values without a mark were called inactive. No stated cut-off is given here; in the data, active means activation above about 40%; inconclusive means no clear call, values can overlap the other calls; inactive means below that.
# Test: raisers of Bmi1 knock-in reporter signal – mouse ES cells, Bmi1 luciferase knock-in, single point, esBAF inhibitor project, primary screen (AID 602393);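 further: 0% = median of the plate's neutral control wells and 100% = double that signal; a rise in the Bmi1 reporter signal indicates esBAF inhibition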
# Settings: 24 h, at 12.5 µM, hits give high values, 100% = twice the neutral-well signal
row,SMILES,reporter increase
1,Cc1noc(C)c1S(=O)(=O)N(C)C[C@@H]1OCCCC[C@@H](C)Oc2ccc(NC(=O)c3ccccc3)cc2C(=O)N([C@@H](C)CO)C[C@@H]1C,4.85%
2,S=C(NCCC1=CCCCC1)Nc1ccccc1,51.5% (active)
3,COc1ccc(Nc2ncnc3ccc(Br)cc23)c(OC)c1,-66.9%
4,COC(=O)C1CCN(C(=O)c2cc(=O)[nH]c3ccccc23)CC1,-0.707%
5,O=C(CSCc1cccs1)N1CCCC1,33.4%
6,Cc1noc(C)c1NC(=O)Nc1ccc2c(c1)C(=O)N([C@H](C)CO)C[C@H](C)[C@H](CN(C)S(=O)(=O)c1cccs1)O2,1.55%
7,Cc1ccc(/C=N/NC(=O)c2sccc2OCc2ccc(F)cc2)cc1,53.7% (active)
8,CCOC(=O)c1ccc(NC(=O)CNC(=O)c2ccco2)cc1,-2.33%
9,C[C@@H]1CN([C@@H](C)CO)S(=O)(=O)c2ccc(-c3cccnc3)cc2O[C@H]1CN(C)CC1CCOCC1,2.46%
10,COc1ccccc1-c1nnc(SCC(=O)Nc2ccccc2)o1,50.9% (active)
11,C[C@H](CO)N1C[C@H](C)[C@H](CN(C)CC2CCCCC2)Oc2c(NC(=O)c3cnccn3)cccc2C1=O,-2.88%
12,O=C(c1cccnc1)N1C[C@@H]2[C@H](c3ccccc31)[C@@H](CO)N2C(=O)Nc1ccc(F)cc1,1.17%
13,COc1ccc(NC(=O)N(C)C[C@H]2OCCCC[C@@H](C)Oc3ccc(NS(=O)(=O)c4ccc(F)cc4)cc3C(=O)N([C@@H](C)CO)C[C@@H]2C)cc1,1.41%
14,CC(=O)N(C)C[C@@H]1Oc2cc(-c3cccnc3)ccc2S(=O)(=O)N([C@H](C)CO)C[C@H]1C,2.38%
15,CNC[C@@H]1Oc2ccc(NS(=O)(=O)c3c(C)noc3C)cc2CC(=O)N([C@@H](C)CO)C[C@@H]1C,1.22%
16,c1ccc(-c2csc(N3CCc4ccccc4C3)n2)cc1,21.9%
17,COc1ccc(NC(=O)CCNC(=O)Cn2ccc3ccccc3c2=O)c(OC)c1,-7.83%
18,C[C@@H]1CCCCO[C@H](CN(C)C(=O)CCC(F)(F)F)[C@H](C)CN([C@@H](C)CO)C(=O)c2cc(NC(=O)CCCCCC(=O)Nc3ccccc3N)ccc2O1,1.1%
19,CO[C@@H]1CN(C)C(=O)c2cc(NC(=O)c3ccccc3F)ccc2OC[C@@H](C)N(CC2CC2)C[C@H]1C,1.73%
20,CO[C@@H]1CN(C)C(=O)c2cc(NC(=O)C3CCC3)ccc2OC[C@H](C)N(C(=O)CN(C)C)C[C@@H]1C,-3.99%
21,CCCN1C[C@H](C)[C@@H](OC)CN(C)C(=O)c2ccc(NC(=O)C3CCOCC3)cc2OC[C@H]1C,-2.07%

row,SMILES,reporter increase
1,COCC#Cc1cnc2c(c1)C(=O)N([C@@H](C)CO)C[C@@H](C)[C@H](CN(C)C(=O)Nc1ccccc1OC)O2,-2.03%
2,CN1c2ccc(C3=CCCCC3)cc2[C@H]2[C@H](CCN2S(=O)(=O)c2ccccc2)[C@@H]1CO,3.61%
3,COc1ccccc1Cc1nc(-c2ccc(C)cc2)no1,46.3% (active)
4,O=C(C[C@H]1C=C[C@H](NS(=O)(=O)c2ccc(F)cc2)[C@H](CO)O1)NCc1ccncn1,0.952%
5,CCOc1cccc(C(=O)Nc2nnc(-c3cccs3)s2)c1,50% (active)
6,O=C(O)c1cc([N+](=O)[O-])c(Nc2cccc3ccccc23)c([N+](=O)[O-])c1,15.6%
7,CCOc1ccc(-n2c(SCC(=O)Nc3ccc(OC)cc3)nc3sc4c(c3c2=O)CCN(C)C4)cc1,1.84%
8,CC(C)Cc1ccc(-c2cc3nc(NCc4cccc(Cl)c4)ccn3n2)cc1,79.4% (active)
9,COc1cccc(NC(=O)N(C)C[C@H]2OCc3ccccc3-c3ccccc3C(=O)N([C@H](C)CO)C[C@@H]2C)c1,4.73%
10,CO[C@@H]1CN(C)C(=O)c2cc(NC(=O)C3CCCCC3)ccc2OC[C@@H](C)N(C(=O)Nc2ccc(C(F)(F)F)cc2)C[C@H]1C,9.31%
11,C[C@H]1CN([C@@H](C)CO)C(=O)Cc2cc(NC(=O)Nc3cccc4ccccc34)ccc2O[C@@H]1CN(C)C,-2.18%
12,COc1ccccc1-c1cc2nc(NCc3cccc(Cl)c3)ccn2n1,-5.22%
13,Cc1ccc(NC(=O)c2ccco2)cc1,58.7% (active)
14,CC(C)CC#Cc1cnc2c(c1)C(=O)N([C@@H](C)CO)C[C@@H](C)[C@@H](CN(C)S(=O)(=O)c1cccs1)O2,-1.12%
15,C[C@@H]1CN([C@@H](C)CO)C(=O)c2cc(NC(=O)C3CCCCC3)ccc2O[C@@H](C)CCCCO[C@H]1CN(C)C(=O)Nc1ccc2c(c1)OCO2,7.74%
16,CC(OC(=O)/C=C/c1ccccc1)C(=O)Nc1ccc(C(N)=O)cc1 (stereo not drawn),-2.08%
17,CCCNC(=O)N1[C@H](CNC(C)=O)[C@@H](c2ccc(C3=CCCC3)cc2)[C@@H]1CO,2.55%
18,C[C@@H]1CN([C@@H](C)CO)S(=O)(=O)c2ccc(-c3cncnc3)cc2O[C@@H]1CN(C)C(=O)C1CC1,-3.14%
19,Cc1csc(NC(=O)NC2(C(F)(F)F)Oc3ccccc3O2)n1,-3.69%
20,CCCNC(=O)[C@@H]1[C@@H](CO)[C@@H]2Cn3c(ccc(C4=CCCCC4)c3=O)[C@H]1N2CCC,2.73%
21,O=C(/C=C/c1ccco1)NC(=S)N1CCCCC1,11.3%

row,SMILES,reporter increase
1,CCOC(=O)N1CCC(NC(=O)CCc2ccccc2)CC1,-4.64%
2,Cc1csc(NC(=O)C2=COCCO2)n1,39.3%
3,O=C(Nc1ncccc1O)c1ccc(C(=O)c2ccccc2)cc1,21.1%
4,O=C(NNC(=O)c1ccc2ccccc2c1)c1ccc(Cl)cc1,-2.35%
5,C[C@H](CO)N1C[C@H](C)[C@@H](CN(C)CC2CCCCC2)Oc2ccc(NS(=O)(=O)c3cccs3)cc2CC1=O,-1.82%
6,COc1cccc(OC)c1OCCN1CCN(C(=O)c2ccco2)CC1,-3.54%
7,O=C(NC1CCC1)[C@H]1[C@H](CO)[C@H]2Cn3c(ccc(-c4ccccc4)c3=O)[C@@H]1N2Cc1cocn1,12.8%
8,CCOC(=O)c1[nH]c(C)c(C(=O)OCC(=O)N2c3ccccc3CC2C)c1C (stereo not drawn),-0.495%
9,CCN(CC)S(=O)(=O)c1ccc(-c2cn3ccc(C)cc3n2)cc1,42.3% (active)
10,CC(Sc1ncnc2c1cnn2-c1ccccc1)C(=O)Nc1ccc(N2CCOCC2)cc1 (stereo not drawn),13.9%
11,CC(C)CNS(=O)(=O)c1ccc(C(=O)Nc2ccc3c(c2)OCO3)cc1,-0.727%
12,Clc1ccc(CN2CCCCCC2)cc1Cl,-0.902%
13,Cn1c(=O)n(C)c2cc(C(=O)Nc3ccc(Br)cc3)ccc21,6.69%
14,O=C(C[C@H]1C=C[C@H](NC(=O)C2CCC2)[C@H](CO)O1)NCCCN1CCOCC1,1%
15,CCOc1ccc(OCc2ccc(C(=O)Nc3cccc(C)n3)o2)cc1,37.5%
16,COc1ccc(-c2nnc(SC(=O)N3c4ccccc4Sc4ccccc43)o2)cc1,2.78%
17,C[C@@H]1CN([C@H](C)CO)C(=O)c2cc(C#CC3(O)CCCC3)cnc2O[C@H]1CN(C)Cc1ccncc1,-2.58%
18,C[C@@H](O)C#Cc1cnc2c(c1)C(=O)N([C@@H](C)CO)C[C@H](C)[C@H](CN(C)C(=O)c1ccccc1F)O2,-1.43%
19,C[C@@H]1CCCCO[C@H](CN(C)S(=O)(=O)c2cn(C)cn2)[C@H](C)CN([C@H](C)CO)C(=O)c2cc(N(C)C)ccc2O1,-3.59%
20,O=C(NCC1CCCCC1)NCC1CCCCC1,44.8% (active)
21,O=C(c1ccccc1)N1C[C@@H]2[C@H](c3ccccc31)[C@@H](CO)N2Cc1cc(F)ccc1F,-1.5%

row,SMILES,reporter increase
1,CC(=O)N1[C@@H]2Cn3c(ccc(C4=CCCC4)c3=O)[C@H]1[C@@H](C(=O)NC1CCC1)[C@@H]2CO,1.06%
2,CCOc1ccc(C(=O)Nc2ccc(CN3CCOCC3)cc2)cc1Cl,9.32%
3,Cc1nn(-c2ccccc2)c(Cl)c1/C=N/NC(=O)c1nn(C)cc1[N+](=O)[O-],52.5% (active)
4,Fc1ccccc1COc1cccc2cccnc12,45.7% (active)
5,O=C(NNC(=O)c1cc2c(s1)CCCC2)c1ccccc1,40.9% (active)
6,Cn1c(SCc2nc3ccccc3s2)nnc1-c1ccc2c(c1)OCO2,66.4% (active)
7,COc1ccc(C#Cc2cnc3c(c2)C(=O)N([C@H](C)CO)C[C@@H](C)[C@H](CN(C)C(=O)Nc2cccc(OC)c2)O3)cc1,4.12%
8,Cc1cccc(C(=O)Nc2ccc(C(=O)N/N=C/c3cccc(C)n3)cc2)c1,14.2%
9,O=C(N/N=C\c1cccc(Br)c1)c1ccccc1-n1cccc1,3.44%
10,Cc1cccc(NC(=O)Cc2ccc(Br)cc2)n1,44.9% (active)
11,CC1CCN(c2ccc(-c3ccc(NC(=O)c4ccco4)cc3)nn2)CC1,55.6% (active)
12,Cn1cnc(CCNC(=O)[C@H]2[C@H](CO)[C@H]3Cn4c(cccc4=O)[C@H]3N2C(=O)Nc2ccccc2)c1,6.91%
13,COCCNC(=O)c1ccc2nc(Cc3ccc(OC)c(OC)c3)oc2c1,48.6% (active)
14,C[C@@H](O)C#Cc1ccc([C@H]2[C@H](CO)N3CCCCN(C(=O)c4ccc5c(c4)OCO5)C[C@@H]23)cc1,-3.75%
15,CC(C)NC(=O)N(C)C[C@H]1OCCCC[C@H](C)Oc2ccc(NC(=O)Nc3ccc4c(c3)OCO4)cc2C(=O)N([C@H](C)CO)C[C@@H]1C,4.2%
16,CN(C)C(=O)CCc1ccc2c3c([nH]c2c1)[C@]1(C)[C@@H](C(=O)N2CCCCC2)C[C@H](CC(=O)NCCC2=CCCCC2)C(=O)N1CC3,8%
17,CCCOC(=O)c1[nH]c2c(c1C)C(=O)CC(c1cccs1)C2 (stereo not drawn),-12.1%
18,O=C(Nc1n[nH]c(C(F)(F)F)n1)c1cccs1,-2.17%
19,CCCNC(=O)N1[C@H](CNC(=O)c2cccc(F)c2)[C@H](c2ccccc2)[C@@H]1CO,3.53%
20,COC(=O)c1c(C)[nH]c(C(=O)NCCc2ccc(S(N)(=O)=O)cc2)c1C,-4.52%
